Only some compounds are listed: those with a hit (about 19% of all), similar ones and a draw of the others.
HT1080 IDH1KD tx = kills HT-1080 cells with IDH1 knockdown | HT-1080 IDH1 knockdown viability, ATP luminescence, 48 h | Potency, µM (series often up to 46.1 µM), for the others: top-dose activity, negative = toxicity, actives largely listed as cytotoxic | hit rate 2% among 360,000 | AID 686971;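 further: potency means the concentration at half of the fitted maximal effect; 0% = DMSO wells and -100% = cell-free medium wells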
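Cytotoxicity counter-line: IDH1KD HT-1080, 48 h, CellTiter-Glo. Curves classed by r2, magnitude and activity.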
TDP1 cell CPT = growth inhibition of DT40 Tdp1-/-;hTDP1 cells with camptothecin (screen for TDP1 inhibitors); chicken DT40 Tdp1-/-;hTDP1 cells + 20 nM CPT, ATP luminescence, 48 h; Potency, µM (highest dose often 46.2 µM), inactives show at the highest dose activity change, negative = growth inhibition, usual class: inhibitors; AID 686979; hit rate 12% among 420,000; further: potency means the concentration at half of the fitted maximal effect; nearly all actives have a fitted effect of over 55% in size
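Chicken DT40 Tdp1-/- cells stably complemented with human TDP1 were seeded at 400 cells/well in medium containing 20 nM camptothecin, exposed to pin-transferred compounds, and grown at 37 °C for at least 48 hr. Viability was read as ATP luminescence.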
HT1080NT lethal = kills 2HG-producing HT-1080-NT fibrosarcoma cells; Potency, µM (top dose mostly 46.1 µM), without a hit: at the top dose activity, negative = less viability, actives largely listed as cytotoxic; HT-1080-NT fibrosarcoma viability, CellTiter-Glo ATP luminescence, 48 h; hit rate 1.6% among 360,000;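 further: NT is the 2HG producing partner of a matched IDH1 knockdown line; potency means the concentration at half of the fitted maximal effect; 0% = DMSO-treated cells and -100% = media-only wells without cells; nearly all actives have a fitted effect of over 55% in size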
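Compounds were tested in concentration-response format on HT-1080-NT cells for 48 hours at 37 degrees C. Cell viability came from CellTiter-Glo luminescence; curves were classified by r2, response magnitude and activity.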
DT40 TDP1 no CPT = qHTS for Inhibitors of human tyrosyl-DNA phosphodiesterase 1 (TDP1): qHTS in cells in absence of CPT | DT40 Tdp1-/- hTDP1 cells, no CPT, ATP luminescence, 48 h | Potency, µM (highest dose often 46.2 µM), for inactives: top-dose activity change, negative = growth inhibition, most hits filed as inhibitors | hit rate 15% among 420,000 | AID 686978, 2013; further: potency means the concentration at half of the fitted maximal effect; nearly all actives have a fitted effect of over 55% in size
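Chicken DT40 Tdp1-/- cells stably complemented with human TDP1 were seeded at 400 cells/well with DMSO in place of 20 nM camptothecin. After compound pinning, cells grew at least 48 hr at 37 °C; viability read by CellTiter-Glo luminescence.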
uPA surface inh = blocks generation of uPA at the cell surface; cell surface uPA generation assay, qHTS; Potency, µM (highest dose often 38.3 µM), inactives show at the top dose activity change, negative = inhibition, actives largely listed as inhibitors; hit rate 0.31% among 330,000; AID 540303; active means well fitted inhibition curve with a large enough effect; inconclusive means small, poorly fitted or top-dose-only effect; inactive means no such curve, though single readings can be large or run the other way; tested in mouse RAW 264.7 cells; further: potency means the concentration at half of the fitted maximal effect; nearly all actives have a fitted effect of over 55% in size
IL-1B inflam inh = inhibitors of inflammasome signaling (IL-1 beta secretion); THP-1 LPS/ATP IL-1B secretion, AlphaLISA, 16 h; hits give low values; activity change, % at 57.5 µM; hit rate 4.7% among 360,000; AID 743279; in the data active means activity change below about -50%; inconclusive means mostly about -30% to -49%
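THP-1 cells pretreated 1 hr with compounds (up to 57.5 uM final), then stimulated with LPS (250 ng/mL final) plus ATP (1.25 mM final); secreted IL-1B measured by AlphaLISA after 16 hr, decreased signal indicating inhibition.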
The depositor's hits bear a star; ? = inconclusive; . = not tested or not shown; [ ] = another dose, or the depositor's remark. Unless noted, the call rests on the fitted dose curve; in most records, active means well fitted curve in the direction sought with a large enough effect; inconclusive means small, poorly fitted or top-dose-only effect, or another doubt; inactive means no such curve, though single readings can be large; an effect the other way counts as inactive or inconclusive. Unless noted, on the % scale 0 is the no-effect control and ±100 the full control effect.

SMILES	HT1080 IDH1KD tx	TDP1 cell CPT	HT1080NT lethal	DT40 TDP1 no CPT	uPA surface inh	IL-1B inflam inh
CN(C)c1ccc(NC(=O)CCN2C(=O)c3cccc([N+](=O)[O-])c3C2=O)cc1	4%	0%	2%	17%	7%	28
CCCOc1ccc(CNC(=O)C(C)n2nc(C)n3c(cc4occc43)c2=O)cc1 (configuration not stated)	.	-23%	.	-29%	.	.
CCOC(=O)C1=CCN(S(=O)(=O)c2ccccc2Cl)C1c1cccc(Br)c1 (configuration not stated)	?	?	?	?	.	48
Cc1nc(N2CCN(C(=O)c3ccco3)CC2)c2c3c(sc2n1)CCCC3	?	?	?	15µM*	-18%	-9
CN(Cc1cn[nH]c1-c1cc2ccccc2o1)CC1CCOCC1	-5%	-3%	-1%	-4%	1%	-14
O=C(NC1CCCCC1)C(c1cccnc1)N(C(=O)CCl)c1ccccc1Cl (configuration not stated)	16µM*	?	10µM*	?	5%	-89*
CCOC(=O)Cn1c(=O)c2c(nc(Br)n2Cc2ccccc2Cl)n(C)c1=O	-7%	18µM*	-6%	23µM*	-4%	-24
Cc1ccc(Oc2nccc(-c3ccc(Cl)cc3)n2)cc1	2%	?	12%	-8%	4%	-11
O=C(CSC1=NC2(CCCCC2)N=C1c1ccccc1)Nc1ccc2c(c1)OCCO2	-7%	?	-4%	?	-28%	-80*
O=C(COc1ccc(Cl)cc1)NCC(c1ccco1)S(=O)(=O)c1ccccc1 (configuration not stated)	.	?	.	21µM*	.	.
O=C(NC(=S)NCc1ccccc1)c1cccs1	1%	23%	0%	10%	-5%	-3
CCOc1ccc(Cn2nnc(C(=O)NCCc3ccccc3)c2N)cc1	3%	1%	-1%	-8%	10%	?
Cc1nc(-c2ccc(S(=O)(=O)Nc3cc(Cl)ccc3C)cc2)co1	.	-27%	.	?	.	.
CC(C)CN1CCC(=O)N(CCOc2ccccc2)CC1	0%	-1%	0%	0%	2%	9
Cc1ccc(C)c(N2CCN(C(=O)c3cc(C)nc4c3c(C)nn4-c3ccccc3)CC2)c1	.	?	.	18µM*	.	.
COc1ccc(CN(Cc2cc3cc4c(cc3[nH]c2=O)OCO4)C(=O)NC2CCCCC2)cc1	-18%	18µM*	-15%	23µM*	2%	-27
Cc1ccc(S(=O)(=O)N(CC(=O)N=Nc2c(O)[nH]c3ccccc23)c2ccc(C)c(C)c2)cc1	?	18µM*	?	21µM*	-6%	?
Cc1csc2nc(COC(=O)c3ccc(F)cc3)cc(=O)n12	.	?	.	16µM*	.	.
O=C(O)CCSc1ccccn1	3%	-4%	2%	0%	0%	33
COC(=O)c1ccccc1-n1cc2c(c1-c1cccc(C)c1)c(=O)n(C)c(=O)n2C	.	10µM*	.	7.3µM*	.	.
CCC(=O)N1CCc2cc(S(=O)(=O)N3CCN(c4ccccc4F)CC3)ccc21	.	0%	.	-9%	.	.
CCOCCSc1n[nH]c(=O)n1CCc1ccccc1	-1%	-10%	-2%	2%	1%	13
COc1cccc(C(NC(C)=O)c2nc(-c3csc4ccccc34)cs2)c1 (configuration not stated)	-24%	?	-18%	?	.	-15
CCN(CC)c1ccc(/C=N/NC(=O)c2c(Cl)cnn2C)c(O)c1	?	3.7µM*	?	5.8µM*	-15%	69
COc1ccccc1NC(=S)NC1CCC(CC2CCC(NC(=S)Nc3ccccc3OC)CC2)CC1 (configuration not stated)	-3%	10µM*	1%	13µM*	6%	13
SMILES	HT1080 IDH1KD tx	TDP1 cell CPT	HT1080NT lethal	DT40 TDP1 no CPT	uPA surface inh	IL-1B inflam inh
Cc1cc(C)n(-c2nnc(Nc3ccc(C)c(C)c3)c3ccccc23)n1	.	?	.	-15%	.	.
CCCCCCn1c(=O)c(C(=O)N/N=C/c2cccc(F)c2)c(O)c2ccccc21	9%	0.92µM*	10%	1µM*	0%	-2
CCOc1ccc(-c2c(C)nn3c(C)c(C(=O)NC(C)c4ccccc4)cnc23)cc1OCC (configuration not stated)	.	21µM*	.	16µM*	.	.
CCCCCCCCCCCCCCCCN	.	7%	.	-11%	.	.
COc1ccc(NC(=O)c2sc3nc4c(cc3c2N)CN(C(C)C)CC4)c(OC)c1	.	23µM*	.	?	.	.
Cc1nn(-c2ccc(N3CCCCC3)nn2)c(C)c1CCC(=O)Nc1cccc(F)c1	-1%	?	-12%	21µM*	17%	-25
CSc1ncc(C(=O)N2CCN(c3cc(Cl)ccc3C)CC2)c(C)n1	.	-27%	.	?	.	.
CCOC(=O)C1CCCN(S(=O)(=O)c2cccs2)C1 (configuration not stated)	13%	-27%	-7%	-7%	-16%	32
Cc1ccc(S(=O)(=O)NC(CC(C)C)C(=O)NCC(c2ccco2)N2CCCCC2)cc1 (configuration not stated)	?	23µM*	2%	?	-3%	-13
CCn1c([N+](=O)[O-])nc2c1c(=O)[nH]c(=O)n2C	21µM*	2.3µM*	18µM*	1.8µM*	10µM*	-99*
CC(=O)Nc1cc(C(=O)N2CCOCC2)ccc1S(=O)(=O)c1ccc(C)cc1	2%	-11%	0%	3%	2%	7
Cc1ccc2nc(-c3ccc(NC(=O)Cc4cccs4)cc3)[nH]c2c1	?	23µM*	?	?	2%	-19
c1ccc(-c2c[nH]c3[n+]2CCCCC3)cc1	-5%[9.24 µM]	-29%	-1%	9.2µM*	1%	8

Assay outcomes deposited in PubChem BioAssay by National Center for Advancing Translational Sciences (NCATS).
